From PubChem BioAssay (Tox21)
Results filed as inconclusive are left out. Active and inactive are the calls of the source. Unless noted, calls follow the shape of the full dose curve.

What was measured:
[1] = Nuclear factor erythroid 2-related factor 2/antioxidant responsive element (Nrf2/ARE) small molecule agonists: qHTS cell viability counter screen in human keratinocytes (AID 1919968; active = well fitted curve in the direction sought with a large enough effect in the repeat runs; an effect the other way counts as inactive or inconclusive; also: nearly all actives have a fitted effect of over 55% in size)
Method in brief: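 After a 5 h attachment period, ARE-reporter keratinocytes were dosed with compounds in DMSO and then cultured 23 h at 37 C. Cell viability came from CellTiter-Fluor signal read after a further 1 h.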

[2] = Nuclear factor erythroid 2-related factor 2/antioxidant responsive element (Nrf2/ARE) small molecule agonists: luciferase reporter gene qHTS assay in human keratinocytes (AID 1919969); also: nearly all actives have a fitted effect of over 35% in size
[3] = target: Gonadotropin-releasing hormone receptor (Homo sapiens) (UniProt P30968); assay: Human gonadotropin-releasing hormone receptor (GnRHR) small molecule agonists, calcium flux assay in GnRHR-HEK293 cells (AID 1920063); also: nearly all actives have a fitted effect of over 35% in size
Gonadotropin-releasing hormone receptor (Homo sapiens), sequence (P30968 whole entry, looked up): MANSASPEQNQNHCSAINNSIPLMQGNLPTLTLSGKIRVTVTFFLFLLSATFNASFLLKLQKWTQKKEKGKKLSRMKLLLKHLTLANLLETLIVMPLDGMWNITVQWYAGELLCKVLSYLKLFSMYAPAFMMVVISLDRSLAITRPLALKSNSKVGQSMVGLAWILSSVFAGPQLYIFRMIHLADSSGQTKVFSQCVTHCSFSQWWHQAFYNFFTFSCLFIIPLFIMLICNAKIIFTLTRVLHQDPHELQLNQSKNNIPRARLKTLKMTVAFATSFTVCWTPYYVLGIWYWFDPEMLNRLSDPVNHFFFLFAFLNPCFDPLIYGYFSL
Method in brief: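 We seeded human GnRHR-expressing HEK293 cells for 18 hours, loaded them with calcium dye for an hour at 37 C, added test compounds, and recorded fluorescence intensity kinetically for three minutes.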

[4] = target: KiSS-1 receptor (Homo sapiens) (UniProt Q969F8); assay: Human kisspeptin (KISS1R) small molecule agonists, calcium flux assay in KISS1R-HEK293 cells (AID 1920064; active = well fitted curve in the direction sought with a large enough effect in the repeat runs; an effect the other way counts as inactive or inconclusive)
KiSS-1 receptor (Homo sapiens), sequence (Q969F8 whole entry, looked up): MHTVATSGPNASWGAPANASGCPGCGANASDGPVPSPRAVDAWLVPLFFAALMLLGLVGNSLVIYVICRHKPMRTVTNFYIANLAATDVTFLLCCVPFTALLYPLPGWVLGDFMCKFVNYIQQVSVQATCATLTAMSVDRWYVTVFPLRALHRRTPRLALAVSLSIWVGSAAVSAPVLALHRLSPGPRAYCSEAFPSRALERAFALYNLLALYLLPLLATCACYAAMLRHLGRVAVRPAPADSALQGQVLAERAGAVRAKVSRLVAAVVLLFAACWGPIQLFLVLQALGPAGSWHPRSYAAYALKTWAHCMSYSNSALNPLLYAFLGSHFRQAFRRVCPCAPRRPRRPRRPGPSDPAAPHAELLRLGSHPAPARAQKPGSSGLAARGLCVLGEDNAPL
Method in brief: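 Kinetic calcium assay, 1 s sampling over 3 min at Ex/Em 480/540, in HEK293 cells engineered with human KISS1R; compounds delivered in DMSO after 1 h dye loading.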

[5] = G protein-coupled receptor (GPCR) small molecule agonists, calcium flux assay: HEK293 wild type cell line counter screen (AID 1920065)
Method in brief: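 Calcium-sensitive dye, loaded 1 h at 37 C into cells cultured 18 h, reports compound-evoked calcium release as fluorescence (Ex/Em 480/540), measured over 3 min. Agonist mode; 15-point titrations, triplicate.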

[6] = p53 small molecule agonists, cell-based qHTS assay with human liver microsomes (AID 1963577)
Method in brief: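 p53RE-bla cells, 4,000/well, compound added after 5 h, with human liver microsomes 0.5 mg/mL and NADPH 0.5 mg/mL final; 16 h at 37 C, then LiveBLAzer 2 h RT, fluorescence.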

[7] = p53 small molecule agonists, cell-based qHTS assay with rat liver microsomes (AID 1963578)
Method in brief: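 p53RE-bla cells, 4,000/well, pre-incubated 5 h, then given compounds plus rat liver microsomes (0.5 mg/mL final) and NADPH (0.5 mg/mL final). Incubation 16 h at 37 C; beta-lactamase reporter read by LiveBLAzer fluorescence after 2 h at room temperature.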

[8] = p53 small molecule agonists, cell-based qHTS assay with human liver microsomes: qHTS cell viability counter screen (AID 1963579); also: nearly all actives have a fitted effect of over 45% in size
Method in brief: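 p53RE-bla cells, 4,000/well, dosed 5 hours after plating, with human liver microsomes (0.5 mg/mL final) plus NADPH (0.5 mg/mL final), 16 hours at 37 C. Viability read as CellTiter-Glo luminescence after 30 min at room temperature.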

[9] = p53 small molecule agonists, cell-based qHTS assay with rat liver microsomes: qHTS cell viability counter screen (AID 1963580); also: nearly all actives have a fitted effect of over 45% in size
Method in brief: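 HCT-116 p53RE-bla, 4,000 cells/well, 5 h pre-incubation; cpd + rat liver microsomes 0.5 mg/mL + NADPH 0.5 mg/mL (final); 16 h, 37 C; CellTiter-Glo, 30 min RT; luminescence.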

[10] = p53 small molecule agonists, cell-based qHTS assay: qHTS cell viability counter screen (AID 1963581); also: nearly all actives have a fitted effect of over 45% in size
Method in brief: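 Following 5 h attachment, HCT-116 p53RE-bla cells took up compound for 16 h at 37 C; the reporter was read with B/G FRET substrate (2 h RT), and viability then via CellTiter-Glo ATP luminescence.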

[11] = p53 small molecule agonists, cell-based qHTS assay (AID 1963582; active = well fitted activation curve with a large enough effect in the signal ratio in the repeat runs, not every such curve was filed as active; the % refers to the signal ratio)
Method in brief: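 In this cell-based concentration-response screen, a p53 response element drives beta-lactamase; cells received DMSO-borne compounds after 5 h culture and were incubated a further 16 h before FRET substrate development.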

[12] = target: 5-hydroxytryptamine receptor 2A (Homo sapiens) (UniProt P28223); assay: 5-hydroxytryptamine receptor 2A (HTR2A) small molecule antagonists, cell-based qHTS assay (AID 1963586); also: nearly all actives have a fitted effect of over 45% in size
5-hydroxytryptamine receptor 2A (Homo sapiens), sequence (P28223 whole entry, looked up): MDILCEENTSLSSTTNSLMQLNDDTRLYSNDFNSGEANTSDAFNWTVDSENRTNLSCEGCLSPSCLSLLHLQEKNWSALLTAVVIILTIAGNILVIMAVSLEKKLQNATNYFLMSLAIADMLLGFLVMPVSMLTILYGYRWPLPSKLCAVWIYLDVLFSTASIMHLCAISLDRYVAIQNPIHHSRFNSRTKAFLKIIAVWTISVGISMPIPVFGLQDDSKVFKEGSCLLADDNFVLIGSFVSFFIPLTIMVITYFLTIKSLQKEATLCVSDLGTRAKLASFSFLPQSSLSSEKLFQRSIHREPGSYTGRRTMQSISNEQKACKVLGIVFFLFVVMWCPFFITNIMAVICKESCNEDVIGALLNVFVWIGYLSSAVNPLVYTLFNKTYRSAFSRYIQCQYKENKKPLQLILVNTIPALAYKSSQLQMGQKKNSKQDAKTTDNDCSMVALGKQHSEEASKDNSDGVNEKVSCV
Method in brief: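 Antagonist-mode intracellular calcium assay: DOI (4 nM) added after 5 min compound pre-incubation at room temperature to dye-loaded HTR2A-CHO cells. Fluorescence followed for 3 min, sampled every second.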

[13] = target: 5-hydroxytryptamine receptor 2A (Homo sapiens) (UniProt P28223); assay: 5-hydroxytryptamine receptor 2A (HTR2A) small molecule agonists, cell-based qHTS assay (AID 1963587); also: nearly all actives have a fitted effect of over 30% in size
Method in brief: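 Kinetic calcium-flux fluorescence (2 min, 1 sec intervals) after compound addition in agonist mode. HTR2A-CHO cells were cultured 18 h, then dye-loaded 1 h at 37 C.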

[14] = target: Muscarinic acetylcholine receptor M1 (Homo sapiens) (UniProt P11229); assay: Cholinergic receptor muscarinic 1 (CHRM1) small molecule antagonists, cell-based qHTS assay (AID 1963588); also: nearly all actives have a fitted effect of over 40% in size
Muscarinic acetylcholine receptor M1 (Homo sapiens), sequence (P11229 whole entry, looked up): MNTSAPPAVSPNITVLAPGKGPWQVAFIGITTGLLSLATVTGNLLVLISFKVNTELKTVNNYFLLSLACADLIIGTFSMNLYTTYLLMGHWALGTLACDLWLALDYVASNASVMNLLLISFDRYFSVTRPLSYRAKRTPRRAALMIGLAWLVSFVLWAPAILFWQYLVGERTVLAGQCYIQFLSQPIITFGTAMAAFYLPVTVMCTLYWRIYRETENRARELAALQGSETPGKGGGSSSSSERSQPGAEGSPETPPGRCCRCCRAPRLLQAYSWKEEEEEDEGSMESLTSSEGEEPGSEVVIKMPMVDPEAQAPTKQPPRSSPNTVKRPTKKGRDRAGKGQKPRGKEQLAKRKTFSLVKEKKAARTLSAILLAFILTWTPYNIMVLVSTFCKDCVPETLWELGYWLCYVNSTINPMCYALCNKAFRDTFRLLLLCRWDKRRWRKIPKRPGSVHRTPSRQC
Method in brief: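 CHRM1-CHO calcium-flux assay, antagonist mode. Cells were seeded 18 h, dye-loaded 1 h at 37 C and given compound for 5 min at RT, then acetylcholine was added at 50nM. FDSS fluorescence was read 3 min; 15 concentrations, three runs.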

[15] = cAMP Responsive Elements (CRE) small molecule agonists, cell-based qHTS assay (AID 1963590)
Method in brief: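 A CRE-responsive beta-lactamase reporter in HEK 293T cells was used. Treatment ran 3 h at 37 C; detection used LiveBLAzer B/G FRET substrate for 2 h at room temperature.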

[16] = cAMP Responsive Elements (CRE) small molecule antagonists, cell-based qHTS assay (AID 1963591; active = well fitted inhibition curve with a large enough effect in the signal ratio in the repeat runs, not every such curve was filed as active; the % refers to the signal ratio)
Method in brief: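 HEK293T cells carrying a CRE-driven beta-lactamase reporter receive compound and NKH477 (0.25 uM final) for 3 h. Fluorescence from LiveBLAzer B/G FRET substrate is read after 2 h at room temperature.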

[17] = target: Beta-2 adrenergic receptor (Homo sapiens) (UniProt P07550); assay: Adrenergic beta2 receptor (ADRB2) small molecule antagonists, cell-based qHTS assay (AID 1963592); also: series mostly up to about 92 µM; nearly all actives have a fitted effect of over 50% in size
Beta-2 adrenergic receptor (Homo sapiens), sequence (P07550 whole entry, looked up): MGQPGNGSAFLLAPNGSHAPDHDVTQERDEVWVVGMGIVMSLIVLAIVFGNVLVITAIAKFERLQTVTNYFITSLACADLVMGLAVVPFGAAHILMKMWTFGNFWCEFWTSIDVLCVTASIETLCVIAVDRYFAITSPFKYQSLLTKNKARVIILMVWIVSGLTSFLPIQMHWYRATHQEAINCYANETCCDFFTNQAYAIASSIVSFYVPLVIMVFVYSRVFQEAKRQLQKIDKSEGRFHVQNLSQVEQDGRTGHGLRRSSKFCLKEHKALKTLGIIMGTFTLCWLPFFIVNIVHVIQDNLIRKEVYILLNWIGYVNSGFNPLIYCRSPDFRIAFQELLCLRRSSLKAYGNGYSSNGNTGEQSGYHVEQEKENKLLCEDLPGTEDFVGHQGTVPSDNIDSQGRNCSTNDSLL
Method in brief: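 Cells (CHO, stable ADRB2 overexpression) incubated 18-20hr at 37C; compounds added from DMSO; agonist mix (1nM isoproterenol, 100uM IBMX, 25uM Ro-20-1724) added; 0.5hr RT; d2-cAMP and anti-cAMP-cryptate added; 1hr RT; 665/615 nm read.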

[18] = target: D(2) dopamine receptor (Homo sapiens) (UniProt P14416); assay: Dopamine D2 receptor (DRD2) small molecule agonists, cell-based qHTS assay (AID 1963594); also: nearly all actives have a fitted effect of over 35% in size
D(2) dopamine receptor (Homo sapiens), sequence (P14416 whole entry, looked up): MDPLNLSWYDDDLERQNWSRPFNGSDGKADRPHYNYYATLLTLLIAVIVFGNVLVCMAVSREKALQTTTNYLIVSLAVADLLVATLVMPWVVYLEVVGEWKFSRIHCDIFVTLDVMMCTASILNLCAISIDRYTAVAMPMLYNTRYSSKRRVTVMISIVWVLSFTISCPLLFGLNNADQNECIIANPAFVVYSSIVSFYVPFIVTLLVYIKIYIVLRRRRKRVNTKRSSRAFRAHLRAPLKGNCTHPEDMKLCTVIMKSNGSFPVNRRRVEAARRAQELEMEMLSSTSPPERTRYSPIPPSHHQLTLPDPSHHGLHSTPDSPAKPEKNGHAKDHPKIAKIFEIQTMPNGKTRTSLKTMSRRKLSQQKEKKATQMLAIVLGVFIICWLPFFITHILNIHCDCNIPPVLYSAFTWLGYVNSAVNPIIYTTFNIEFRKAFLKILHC
Method in brief: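 cAMP accumulation in DRD2-HEK293 cells measured by HTRF after 1 h detection; compounds added 10 min before NKH477 (200nM […]) forskolin-analogue stimulation, 30 min at room temperature, with Ro20-1724 present at 0.1 mM final.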

[19] = target: D(2) dopamine receptor (Homo sapiens) (UniProt P14416); assay: Dopamine D2 receptor (DRD2) small molecule antagonists, cell-based qHTS assay (AID 1963595; active = well fitted inhibition curve with a large enough effect in the signal ratio in the repeat runs, with a control signal flat; the % refers to the signal ratio)
Method in brief: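 Readout: HTRF cAMP, cAMP-d2 competing with cellular cAMP for anti-cAMP cryptate, read after 1 h. Cells: DRD2-HEK293. Conditions: 0.1 mM Ro20-1724, 12 nM quinpirole, 200 nM NKH477, 30 min RT.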
% is scaled to controls: 0 for no effect and ±100 for the full control effect.

O=C=NCc1cccc(CN=C=O)c1
inactive: activity change, negative = cytotoxicity [1] 3.98% [at 19 µM] | activity, positive = activation [2] -9.19% [at 19 µM] | activity change [3] -0.327% [at 11.8 µM, active compounds read high] | activation [4] 0.462% [at 15.8 µM] | activation [5] 0.869% [at 11.8 µM] | activation [6] -0.418% [at 13.5 µM] | activation [7] 0.266% [at 13.6 µM] | activity change, negative = cytotoxicity [8] 2.85% [at 13.5 µM] | activity change, negative = cytotoxicity [9] 10.6% [at 13.5 µM] | activity change, negative = cytotoxicity [10] 8.14% [at 13.5 µM] | activation [11] -3.35% [at 13.5 µM] | activity, negative = inhibition [12] 11.7% [at 12.7 µM] | activation [13] 3.99% [at 15.9 µM] | activity, negative = inhibition [14] -10.9% [at 12.6 µM] | activation [15] 1.18% [at 19 µM] | activity change, negative = inhibition [16] 0.972% [at 18.9 µM] | activity change, negative = inhibition [17] -5.04% [at 19 µM] | activation [18] -2% [at 19 µM] | activity change, negative = inhibition [19] 2.32% [at 18.9 µM]

C=CC(=O)O
inactive: Potency [1] | Potency [2] | Potency [3] | outcome [4] | outcome [5] | Potency [6] | Potency [7] | Potency [8] | Potency [9] | Potency [10] | Potency [11] | Potency [12] | Potency [13] | Potency [14] | Potency [15] | Potency [16] | Potency [17] | Potency [18] | Potency [19]

CC1c2ccccc2CN1NC(=O)c1ccc(Cl)c(S(N)(=O)=O)c1 (stereo not given)
inactive: Potency [1] | Potency [2] | Potency [3] | outcome [4] | outcome [5] | Potency [6] | Potency [7] | Potency [8] | Potency [9] | Potency [10] | Potency [11] | Potency [12] | Potency [13] | Potency [14] | Potency [15] | Potency [16] | Potency [17] | Potency [18]

ClC1=C(Cl)C1(Cl)Cl
inactive: Potency [1] | Potency [2] | Potency [3] | outcome [4] | outcome [5] | Potency [6] | Potency [7] | Potency [8] | Potency [9] | Potency [10] | Potency [11] | Potency [12] | Potency [13] | Potency [14] | Potency [15] | Potency [16] | Potency [17] | Potency [18] | Potency [19]

CC/C=C\CCOC(=O)c1ccccc1
inactive: Potency [1] | Potency [2] | Potency [3] | outcome [4] | outcome [5] | Potency [6] | Potency [7] | Potency [8] | Potency [9] | Potency [10] | Potency [11] | Potency [12] | Potency [13] | Potency [14] | Potency [15] | Potency [16] | Potency [17] | Potency [18] | Potency [19]

CCCCCCCCCCCCCCCCCC(=O)OCCCCCCCCCCCCCC(C)C
inactive: Potency [1] | Potency [2] | Potency [3] | outcome [4] | outcome [5] | Potency [6] | Potency [7] | Potency [8] | Potency [9] | Potency [10] | Potency [11] | Potency [12] | Potency [13] | Potency [14] | Potency [15] | Potency [18] | Potency [19]

Cc1cccc(C)n1
inactive: Potency [1] | Potency [2] | Potency [3] | outcome [4] | outcome [5] | Potency [6] | Potency [7] | Potency [8] | Potency [9] | Potency [10] | Potency [11] | Potency [12] | Potency [13] | Potency [14] | Potency [15] | Potency [16] | Potency [17] | Potency [18] | Potency [19]
